From PubChem BioAssay AID602393 (Broad Institute, 2012)
About 7,000 (2%) of roughly 350,000 compounds were called active. No stated cut-off is given here; in the data, active means activation above about 40%; inconclusive means no clear call, values can overlap the other calls; inactive means below that. The entries come from a sample that favours actives as a whole.

Assay: Bmi1 luciferase reporter increase in mESCs, primary screen, esBAF inhibitor project, mouse ES cells, Bmi1 luciferase knock-in, single point (AID 602393);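 further: 0% = median of the plate's neutral control wells and 100% = double that signal; a rise in the Bmi1 reporter signal indicates esBAF inhibition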
Details: 24 h, at 12.5 µM, active compounds read high, 100% = twice the neutral-well signal

SMILES | reporter increase
CC1CN(Cc2ccccc2)C(=S)NC1=O (centres undefined) | 2.98% (inactive)
Cc1ccccc1-c1nnn(CC(=O)c2ccc(S(=O)(=O)N3CCCC3)cc2)n1 | 5.35% (inactive)
C[C@H]1CN([C@@H](C)CO)C(=O)c2cc(C3=CCCCC3)cnc2O[C@H]1CN(C)Cc1ccncc1 | -11.9% (inactive)
CCCCCOc1ccc(/C=C/C(=O)NCCc2nc3ccccc3[nH]2)cc1OC | 1.93% (inactive)
CC1CCc2c(sc3nc4n(c(=O)c23)CCS4)C1 (centres undefined) | 46.4% (active)
O=C(CCNC(=O)c1ccccc1)Nc1nc2ccccc2s1 | 59.5% (active)
CC(=O)Nc1cccc(OCC(=O)/C=C2\N(C)c3ccccc3C2(C)C)c1 | -12.2% (inactive)
COC(=O)CNC(=O)c1ccccc1[N+](=O)[O-] | -1.18% (inactive)
C[C@@H]1CN([C@@H](C)CO)C(=O)c2cc(NC(=O)Nc3ccc4c(c3)OCO4)ccc2O[C@@H](C)CCCCO[C@H]1CN(C)C(=O)Nc1ccc(C(F)(F)F)cc1 | 0.715% (inactive)
CC(C)NC(=O)N[C@@H]1CC[C@H](CCn2cc(-c3ccccc3)nn2)O[C@H]1CO | 1.66% (inactive)
O=C(c1cc(COc2ccc(F)cc2F)on1)N1CCOCC1 | 61.9% (active)
O=C(Nc1ccccc1)Nc1ccc2c(c1)[C@@H]1C[C@@H](CC(=O)N3CCCCC3)O[C@H](CO)[C@@H]1O2 | -0.639% (inactive)
O=C(CN1CCOCC1)N[C@@H]1CC[C@@H](CCn2cc(C3CCCCC3)nn2)O[C@@H]1CO | -5.48% (inactive)
O=C(CCc1ccccc1)NNC(=O)COc1ccc(Cl)cc1 | -7.85% (inactive)
O=C(Nc1cccc(F)c1)NC1CCCc2ccccc21 (centres undefined) | -6.65% (inactive)
C[C@@H]1CN([C@@H](C)CO)S(=O)(=O)c2ccc(-c3cncnc3)cc2O[C@@H]1CN(C)C(=O)C1CC1 | -3.14% (inactive)
COc1ccc(CNC(=O)C[C@H]2CC[C@H](NC(=O)Nc3ccc4c(c3)OCO4)[C@H](CO)O2)cc1 | -2.93% (inactive)
CC(=O)c1cnc(SCC(=O)O)nc1C | -5.69% (inactive)
C(=N/N1CCN(c2ccccc2)CC1)/c1cccs1 | 45.3% (active)
COc1ccc(NC(=O)Nc2ccc3c(c2)C(=O)N([C@@H](C)CO)C[C@@H](C)[C@H](CN(C)C(=O)CCC(F)(F)F)OCCCC[C@@H](C)O3)cc1 | 11% (inactive)
CCCC(=O)Nc1ccc2c(c1)OC[C@H](C)N(S(=O)(=O)c1cn(C)cn1)C[C@@H](C)[C@H](OC)CN(C)C2=O | -1.9% (inactive)
Cc1ccc(OCc2cc(C(=O)N(C)CCn3ccnc3C)no2)cc1C | 11.8% (inactive)
COc1ccccc1Nc1ncnc2c1oc1ccccc12 | 75.2% (active)
C[C@@H]1CN([C@@H](C)CO)C(=O)c2cc(NS(=O)(=O)c3ccccc3)ccc2O[C@@H](C)CCCCO[C@H]1CN(C)S(=O)(=O)c1cccs1 | -5.79% (inactive)
COCCNC(=O)c1ccc2nc(Cc3ccc(OC)c(OC)c3)oc2c1 | 48.6% (active)
COc1ccc(C(=O)Nc2ccnn2C2CCN(Cc3ccncc3)CC2)cc1 | 4.74% (inactive)
CN(C)C(=O)c1cccc(-c2ccc3n(c2=O)C[C@H]2N[C@@H]3[C@@H](C(=O)NC3CCC3)[C@@H]2CO)c1 | -3.26% (inactive)

SMILES | reporter increase
C[C@H](CO)N1C[C@H](C)[C@@H](CN(C)C(=O)Nc2ccc3c(c2)OCO3)OCCCC[C@H](C)Oc2ccc(NC(=O)Nc3ccc4c(c3)OCO4)cc2C1=O | 45% (active)
CCOC(=O)C1(C)CCCN(C(=O)c2cccc(Cl)c2)C1 (centres undefined) | -1.3% (inactive)
O=C(C[C@@H]1CC[C@H]2[C@@H](COC[C@H](O)CN2S(=O)(=O)c2ccc(F)cc2)O1)N[C@H]1CCN(Cc2ccccc2)C1 | 5.45% (inactive)
CCCCSc1nc2ccccc2[nH]1 | 56.3% (active)
CCOC(=O)c1cc2cc(C)ccc2[nH]1 | 70.2% (active)
Cc1cccc(C)c1OCCN1CCOCC1 | -3.46% (inactive)
C[C@H](CO)N1C[C@H](C)[C@@H](CN(C)Cc2ccc(Oc3ccccc3)cc2)OCc2cn(nn2)CCCC1=O | 0.422% (inactive)
O=C(CCc1ccccc1F)N1CCN(c2ccccc2)CC1 | 1.91% (inactive)
CC(=O)N(C)C[C@@H]1Oc2cc(-c3cccnc3)ccc2S(=O)(=O)N([C@H](C)CO)C[C@H]1C | 2.38% (inactive)
CC(=O)c1ccc(NC(=O)c2sc3nc4n(c(=O)c3c2C)CCCCC4)cc1 | 56.1% (active)
COc1ccccc1S(=O)(=O)N[C@@H]1CC[C@@H](CCNC(=O)C2CCCCC2)O[C@@H]1CO | -1.9% (inactive)
C[C@@H](O)C#Cc1cnc2c(c1)C(=O)N([C@@H](C)CO)C[C@H](C)[C@H](CN(C)C(=O)c1ccccc1F)O2 | -1.43% (inactive)
O=C(NCC[C@@H]1CC[C@@H](NC(=O)C2CCCC2)[C@H](CO)O1)c1cnccn1 | -3.83% (inactive)
CCn1c(=N)n(CC(=O)c2cccc(OC)c2)c2ccccc21 | 64.8% (active)
C[C@@H]1CCCCO[C@@H](CN(C)Cc2ccncc2)[C@H](C)CN([C@H](C)CO)C(=O)c2cc(N(C)C)ccc2O1 | -12.3% (inactive)
C[C@@H]1CCCCO[C@H](CN(C)Cc2ccc(Cl)c(Cl)c2)[C@H](C)CN([C@@H](C)CO)C(=O)c2cc(NC(=O)C3CCCCC3)ccc2O1 | 1.62% (inactive)
COc1ccc(C(C)(O)c2nc(-c3cc(F)cc(F)c3)cs2)cc1 (centres undefined) | -4.23% (inactive)
Cc1ccc(-c2cc(=O)c3ccc(F)cc3[nH]2)cc1 | 47.2% (active)
C/C=C/c1ccc2c(c1)O[C@H](CN(C)C(=O)CN(C)C)[C@H](C)CN([C@@H](C)CO)S2(=O)=O | 0.684% (inactive)
COc1ccc(S(=O)(=O)Nc2ccc3c(c2)C(=O)N([C@@H](C)CO)C[C@@H](C)[C@H](CN(C)C(=O)Nc2ccc(C(F)(F)F)cc2)OCCCC[C@@H](C)O3)cc1 | 7.49% (inactive)
Cc1cc(-n2nc(C)cc2C)n2ncc(-c3ccccc3)c2n1 | 28.6% (inactive)
COc1ccc(C#Cc2cnc3c(c2)C(=O)N([C@H](C)CO)C[C@@H](C)[C@H](CN(C)C(=O)Nc2cccc(OC)c2)O3)cc1 | 4.12% (inactive)
COC(=O)c1ccc(Nc2ncnc3sccc23)cc1 | 41.7% (active)
Cc1noc(C)c1NC(=O)Nc1ccc2c(c1)C(=O)N([C@H](C)CO)C[C@H](C)[C@H](CN(C)S(=O)(=O)c1cccs1)O2 | 1.55% (inactive)
COc1ccc(/C=C2/CCCc3ccccc3C2=O)cc1 | 23.6% (inactive)
Cc1ccc(S(=O)(=O)N(CC(=O)N/N=C/c2ccc(F)cc2)c2cccc3cccnc23)cc1 | 0.787% (inactive)
CCNC(=O)[C@@H]1[C@@H](CO)[C@@H]2Cn3c(ccc(C4=CCCC4)c3=O)[C@H]1N2Cc1ccccc1 | -1.26% (inactive)

SMILES | reporter increase
CCOC(=O)Cc1csc(NC(NC(=O)OCC)(C(F)(F)F)C(F)(F)F)n1 | -0.744% (inactive)
CCc1cc2c(=O)c(-c3nc4ccccc4n3C)c(CCCC(=O)O)oc2cc1OC(=O)C(C)(C)C | 6.89% (inactive)
COC(=O)c1cnc(Nc2cc(C)ccc2OC)c2ccccc12 | -2.74% (inactive)
Cc1ccc(S(=O)(=O)NCC[C@@H]2CC[C@@H](NC(=O)CCN3CCCCC3)[C@@H](CO)O2)cc1 | -6.37% (inactive)
CC(C)(C)NC(=O)Cn1nnc(-c2ccccc2Cl)n1 | 56.6% (active)
Cc1nc2cc(NCc3cccs3)ccc2n1C | 35% (inactive)
O=C(O)C1CC=CCC1C(=O)NCCc1ccccc1 (centres undefined) | -11% (inactive)
CCCNC(=O)[C@H]1[C@H](CO)[C@H]2Cn3c(ccc(C4=CCCC4)c3=O)[C@H]2N1C(=O)CC | -0.965% (inactive)
Cc1ccc(S(=O)(=O)/N=C(/Nc2ccc3[nH]c(=O)[nH]c3c2)c2ccccc2)cc1 | 3.61% (inactive)
CCOC(=O)C1=C(c2ccccc2)O/C(=C(/C(=O)OC)C(F)(F)F)S1 | -7.41% (inactive)
Cc1cc(C(=O)NCCc2ccc(Cl)cc2)c(C)o1 | 55.1% (active)
CCCNC(=O)C[C@H]1CC[C@H]2[C@@H](COc3ccc(NC(=O)Nc4c(C)noc4C)cc3C(=O)N2C)O1 | -1.98% (inactive)
CC(C)Sc1ncnc2c1cnn2-c1ccccc1 | 19% (inactive)
COC(=O)C[C@H]1CC[C@@H](NC(=O)c2ccccc2)[C@@H](CO)O1 | -2.05% (inactive)
COc1cccc(NC(=O)COc2cccnc2[N+](=O)[O-])c1 | 20% (inactive)
COc1ccc(/C(C)=N/NC(=O)c2ccc3nc[nH]c3c2)cc1 | -4.25% (inactive)
O=C(NC1=NCCS1)c1ccc(Cl)s1 | 56.6% (active)
CC=Cc1ccc2n(c1=O)C[C@H]1[C@H](CO)[C@@H](C(=O)NC3CCCC3)N(Cc3ccncc3)[C@@H]21 (mixture of isomers) | -6.02% (inactive)
COc1ccc(S(=O)(=O)Nc2ccc3c(c2)CC(=O)N([C@@H](C)CO)C[C@@H](C)[C@H](CN(C)S(=O)(=O)c2ccccc2)O3)cc1 | 4.43% (inactive)
CC(C)Nc1nnc(SCC(=O)/C=C2\N(C)c3ccccc3C2(C)C)s1 | -0.0975% (inactive)
COc1ccc(C(=O)C2CCCN(C(=O)c3cc(C)on3)C2)cc1F (centres undefined) | -6.1% (inactive)
COc1cccc(C(=O)Nc2ccc3nc4n(c(=O)c3c2)CCCCC4)c1 | 38.2% (inactive)
CNC[C@H]1Oc2ncc(-c3ccccc3C)cc2C(=O)N([C@@H](C)CO)C[C@@H]1C | -1.27% (inactive)
COc1ccc(-c2ccc([C@@H]3[C@@H](CO)N4CCCCN(C(=O)NC(C)C)C[C@H]34)cc2)cc1 | -0.595% (inactive)
C[C@@H]1CN([C@H](C)CO)C(=O)c2cc(-c3cccc(C#N)c3)cnc2O[C@H]1CN(C)C(=O)C1CCC1 | -9.7% (inactive)
